Data on 7 compounds can be found in PubChem BioAssay (NCI).

Test systems include DU-145 prostate; K-562 leukemia; MALME-3M melanoma; MDA-MB-231 breast; RXF 393 renal; SF-268 CNS; SF-295 CNS; SF-539 CNS; UACC-257 melanoma; M14 melanoma; HCT-15 colon; HT29 colon; SNB-75 CNS; SNB-19 CNS; U251 CNS; PC-3 prostate; SK-MEL-5 melanoma; UACC-62 melanoma; LOX IMVI melanoma; SK-MEL-28 melanoma.
Common to all, as to assay: NCI-60 one-dose screen, 48 h (100 = growth as untreated, 0 = no growth, -100 = all killed)
What all share (details): 10 µM unless noted

SMILES strings stand for the structures. This is part of a sample that, as a whole, favours compounds with a hit. Of some 83,000 tested, about 20% had one in any assay.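 Results are percent growth after 48 hours of single-concentration exposure. 100 means growth as in untreated cells, lower positive values show inhibition; negative values down to -100 show cell death.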 Unmarked numbers belong to inactive results. Activity calls are given as the source filed them. The calls were made as follows: active = growth percent below 10; inactive = the rest.

With `COC(=O)[C@H](CC(C)C)NC(=O)NC(=O)NC(=O)CI`, the growth in the test with DU-145 prostate was 109%; with K-562 leukemia, 2.16% (active); in the test with MALME-3M melanoma, -57% (active); in the test with MDA-MB-231 breast it was 33.4%; with RXF 393 renal, 64.1%; in the test on SF-268 CNS, 85%. The growth with SF-295 CNS was 88.8%; in the test on SF-539 CNS, 77.2%; in the test on UACC-257 melanoma it was 98.2%; with M14 melanoma, 63.5%; in the test with HCT-15 colon it was -36% (active); in the test on HT29 colon it was -43.2% (active). Also, the growth in the test on SNB-75 CNS is 102%; in the test on SNB-19 CNS, 92%; in the test with U251 CNS, 90.6%; in the test on PC-3 prostate, 78.3%; in the test on SK-MEL-5 melanoma it was 92.6%; with UACC-62 melanoma it was 86.4%. The growth in the test on LOX IMVI melanoma was -78.6% (active); with SK-MEL-28 melanoma it was 89.6%.

As for `Cc1cc(NN=C(c2ccc(O)cc2)c2ccc(O)cc2)c([N+](=O)[O-])cc1[N+](=O)[O-]`, the growth in the test with DU-145 prostate was 81.8%; in the test with K-562 leukemia, 99.1%; in the test on MALME-3M melanoma, 100%; with MDA-MB-231 breast it was 59.6%; in the test on RXF 393 renal, 25.7%; in the test on SF-268 CNS it was 53.9%. The growth with SF-295 CNS was 43.6%; with SF-539 CNS it was 69.5%; in the test with UACC-257 melanoma, 42.5%; in the test on M14 melanoma, 36.8%; in the test on HCT-15 colon it was 46.3%; with HT29 colon, 91.5%. For the same compound, the growth in the test with SNB-75 CNS was 74.3%; in the test with SNB-19 CNS it was 89.3%; with U251 CNS, 49.4%; in the test on PC-3 prostate, 38.4%; in the test on SK-MEL-5 melanoma it was 46%; in the test with UACC-62 melanoma, 69.1%. Also, the growth is 25.3% in the test with LOX IMVI melanoma and 61.6% in the test on SK-MEL-28 melanoma.

`O=[N+]([O-])c1cccc(N=NNc2cccc([N+](=O)[O-])c2)c1`: the growth in the test on DU-145 prostate is 86.2%; with K-562 leukemia, 103%; with MALME-3M melanoma, 102%; in the test with MDA-MB-231 breast, 78.8%; in the test on RXF 393 renal it was 90.2%; with SF-268 CNS, 93.5%. Moreover, the growth is 95.6% in the test with SF-295 CNS; 97.6% in the test on SF-539 CNS; 103% in the test with UACC-257 melanoma; 102% in the test on M14 melanoma; 85.8% with HCT-15 colon; 92.6% with HT29 colon. For the same compound, the growth is 94.4% in the test with SNB-75 CNS; 92% in the test on SNB-19 CNS; 82.8% in the test on U251 CNS; 86.4% in the test on PC-3 prostate; 87.3% in the test on SK-MEL-5 melanoma; 76.5% with UACC-62 melanoma. Also, the growth in the test with LOX IMVI melanoma is 89.1%; in the test on SK-MEL-28 melanoma it was 99.5%.

On to `CCN(CC)c1cc(N)c(Cc2c(N)cc(N(CC)CC)cc2Cl)c(Cl)c1`, for which the growth in the test on DU-145 prostate is 67.4%; in the test on K-562 leukemia, 19.2%; with MALME-3M melanoma, 44.6%; with MDA-MB-231 breast, 48.5%; in the test with RXF 393 renal it was 63.7%; in the test on SF-268 CNS, 36.6%. Further, the growth in the test with SF-295 CNS was 31.8%; in the test with SF-539 CNS, 44.2%; in the test on UACC-257 melanoma, 12.4%; in the test with M14 melanoma, 52.5%; in the test on HCT-15 colon, 91.7%; with HT29 colon, 27.6%. The growth was 8.86% (active) with SNB-75 CNS; 35.1% in the test with SNB-19 CNS; 21.6% with U251 CNS; 38.4% with PC-3 prostate; -27.8% (active) with SK-MEL-5 melanoma; 47.5% in the test on UACC-62 melanoma. The growth in the test on LOX IMVI melanoma is 37.7%; with SK-MEL-28 melanoma it was 53.2%.

In the case of `COc1cc2c(cc1OCCCN1CCN(CCCOc3cc4c(cc3OC)C(=O)N3C[C@H](F)C[C@H]3C=N4)CC1)N=C[C@@H]1C[C@@H](F)CN1C2=O`, the growth in the test on DU-145 prostate was -19.9% (active); with K-562 leukemia, 2.13% (active); with MALME-3M melanoma, -75.7% (active); in the test on MDA-MB-231 breast, 18.8%; in the test on RXF 393 renal, -52.1% (active); in the test on SF-268 CNS it was 9.5% (active). The growth with SF-295 CNS is 13.8%; in the test on SF-539 CNS it was -68.4% (active); in the test with UACC-257 melanoma, 20.8%; in the test on M14 melanoma, -7.96% (active); in the test with HCT-15 colon it was 56.6%; with HT29 colon, 0.625% (active). Moreover, the growth with SNB-75 CNS was -72.3% (active); in the test on SNB-19 CNS, 18.1%; in the test with U251 CNS it was 8.39% (active); in the test with PC-3 prostate, 12.7%; in the test on SK-MEL-5 melanoma it was -44.7% (active); with UACC-62 melanoma it was -59.7% (active). The growth in the test with LOX IMVI melanoma is 5.06% (active); in the test with SK-MEL-28 melanoma, -50.8% (active).

Take `Cc1cc[n+](CCCCCCCCCC[n+]2ccc(C)cc2)cc1`: the growth in the test on DU-145 prostate was 93.7%; in the test on K-562 leukemia, 79.8%; with MALME-3M melanoma it was 113%; with MDA-MB-231 breast, 105%; in the test on RXF 393 renal, 127%; in the test with SF-268 CNS, 93.4%. Also, the growth with SF-295 CNS is 73.1%; in the test with SF-539 CNS, 99.2%; in the test with UACC-257 melanoma, 106%; in the test on M14 melanoma, 97.7%; with HCT-15 colon, 103%; in the test on HT29 colon, 84.3%. Further, the growth in the test on SNB-75 CNS is 95.3%; in the test on SNB-19 CNS, 104%; in the test on U251 CNS, 105%; in the test with PC-3 prostate, 87.6%; in the test with SK-MEL-5 melanoma, 92.8%; with UACC-62 melanoma, 92.6%. Further, the growth with LOX IMVI melanoma is 91.4%; in the test on SK-MEL-28 melanoma, 101%.

Consider `COc1cc(/C=C/C(=O)/C=C/c2ccc(-n3ccnc3)cc2)ccc1O`, for which the growth with DU-145 prostate is 54.4%; with K-562 leukemia it was 7.93% (active); in the test on MALME-3M melanoma, 79.3%; with MDA-MB-231 breast it was 63.7%; in the test with RXF 393 renal, 26.8%; in the test with SF-268 CNS it was 54.8%. For the same compound, the growth with SF-295 CNS was 75.2%; in the test with SF-539 CNS, -0.198% (active); with UACC-257 melanoma, 84.7%; in the test with M14 melanoma, 104%; in the test on HCT-15 colon it was 82.2%; in the test on HT29 colon, 3.46% (active). Moreover, the growth in the test with SNB-75 CNS is 62.3%; in the test with SNB-19 CNS, 76.9%; in the test with U251 CNS it was -0.424% (active); in the test with PC-3 prostate, 62.4%; in the test on SK-MEL-5 melanoma, 74%; in the test on UACC-62 melanoma it was 85.2%. The growth with LOX IMVI melanoma is -44% (active); in the test on SK-MEL-28 melanoma it was 86.7%.
